# Bioassay records: PubChem BioAssay, Broad Institute
# T cruzi growth-1: T. cruzi intracellular proliferation inhibitors, primary screen, cell-based, beta-gal Tulahuen parasites, NIH3T3 host, luminescence; T. cruzi beta-gal in NIH3T3, GalScreen luminescence, 90 h; inhibition, % at 8.34 µM; 77,000 compounds, 5.9% hits;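 active means mean inhibition above about 93%, with at least 55% of replicates each passing it, limit read from the data, passing the limit was not always enough; inconclusive means only one of those two conditions holds; inactive means neither condition holds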
# Pf Dd2 growth: P. falciparum Dd2 growth inhibitors, primary screen, SYBR Green fluorescence, single dose replicates. 72 h; stronger effect = lower value. activity change, % at 10 µM. 94,000 compounds, 2.3% hits. AID 1159554, 2015; in the data active means activity change below about -80%; inconclusive means no clear call, values can overlap the other calls
# C diff growth: C. difficile growth inhibitors, primary screen, HTS | Clostridium difficile clinical isolate growth, OD600, 24 h; stronger effect = lower value | 86,000 compounds, 0.25% hits | growth activity, negative = inhibition, % at 16 µg/mL (by protocol);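 active means mean growth activity at or below -80% and every replicate also at or below -80%; inconclusive means mean at or below -80% but some replicate above -80%; inactive means mean growth activity above -80%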;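 further: 0% = DMSO wells and -100% = levofloxacin 16 µg/mL wells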
# T cruzi growth-2: T. cruzi intracellular proliferation inhibitors, confirmation, cell-based, NIH3T3 host, beta-gal parasite, luminescence, cherry-pick; shares compounds with T cruzi growth-1; T. cruzi beta-gal in NIH3T3, GalScreen luminescence, 90 h; inhibition, % at 8.35 µM; 5,600 compounds, 72% hits; AID 651739, 2012;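 active means mean replicate inhibition above about 95% and at least 55% of replicates individually reaching it, limit read from the data; inconclusive means only one of the two criteria is met; inactive means neither criterion is met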
# T cruzi growth-3: inhibitors of intracellular T. cruzi replication, confirmation, NIH3T3 host cells, beta-gal parasites, cherry-pick, set 2 | shares compounds with T cruzi growth-1 | T. cruzi beta-gal in NIH3T3, GalScreen luminescence, 90 h | inhibition, % at 2.09 µM | 5,600 compounds, 21% hits | AID 651740, 2012;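 active means mean inhibition above about 95%, with at least 55% of replicates also reaching it, limit read from the data; inconclusive means meets just one of the two conditions; inactive means meets neither condition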;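 further: plate controls were neutral control median for no effect and positive control median for full effect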
# NIH3T3 tox: cytotoxicity in mouse NIH/3T3 fibroblasts, confirmation, cytotoxicity control for T. cruzi proliferation inhibitor project, cell-based, cherry-pick, single point; shares compounds with T cruzi growth-1; NIH/3T3 viability, CellTiter-Glo ATP luminescence, 90 h; cytotoxicity (signal decrease), % at 8.35 µM; 5,600 compounds, 14% hits;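 active means mean signal decrease across replicates above about 35% based on untreated-well scatter, with enough replicates individually passing, limit read from the data; inconclusive means no rule stated though some were filed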;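 further: 0% = median of neutral control wells and 100% = median of positive control wells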
# NIH3T3 tox 2: NIH/3T3 fibroblast cytotoxicity, confirmation, cytotoxicity control, cell-based, cherry-pick, single point, set 2; inhibition, % at 24.9 µM; 5,600 compounds, 56% hits; NIH/3T3 viability, CellTiter-Glo ATP luminescence, 90 h; shares compounds with T cruzi growth-1;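 active means mean loss of cell viability signal at or above a set limit, and enough replicates individually reaching it; inconclusive means meets only the mean limit or only the replicate share; inactive means meets neither condition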;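 further: 0% = median of neutral control wells and 100% = median of positive control wells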
# * marks the source's active call; other numbers are inactive results; ? = inconclusive; . = not tested or not shown. A selection: hits, their analogues and other compounds. The true share with any hit is near 6.7%.
SMILES,T cruzi growth-1,Pf Dd2 growth,C diff growth,T cruzi growth-2,T cruzi growth-3,NIH3T3 tox,NIH3T3 tox 2
COc1ccc(S(=O)(=O)N(C)C[C@H]2OCCCC[C@@H](C)Oc3ccc(NC(=O)C4CCCCC4)cc3C(=O)N([C@H](C)CO)C[C@@H]2C)cc1,37,-44,2,.,.,.,.
CO[C@@H]1CN(C)C(=O)c2cc(NS(=O)(=O)c3cn(C)cn3)ccc2OC[C@@H](C)N(CC2CC2)C[C@@H]1C,-2,10,.,.,.,.,.
COCC(=O)N1C[C@H]2[C@@H](c3ccccc31)[C@@H](CO)N2Cc1ccccc1F,-21,-6,-3,.,.,.,.
C[C@@H]1CCCCO[C@H](CN(C)C(=O)Nc2ccc3c(c2)OCO3)[C@@H](C)CN([C@@H](C)CO)C(=O)c2cc(NC(=O)C3CCCCC3)ccc2O1,47,-64,-1,.,.,.,.
COc1ccc(C#Cc2ccc3c(c2)[C@@H]2[C@@H](CCN2C(=O)c2ccccc2F)[C@H](CO)N3)cc1,100*,-33,2,93,19,-15,9
C[C@H](CO)N1C[C@H](C)[C@H](CN(C)CC2CCCCC2)OCCCC[C@H](C)Oc2ccc(NC(=O)Nc3ccc(F)cc3)cc2C1=O,115*,-87*,-9,89,102*,118*,102*
C[C@@H]1CN([C@H](C)CO)C(=O)c2cccc(NC(=O)Nc3cccc4ccccc34)c2O[C@@H]1CN(C)C(=O)NC1CCCCC1,54,-77,48,.,.,.,.
C[C@H](CO)N1C[C@H](C)[C@H](CN(C)CC2CCCCC2)Oc2ccc(NC(=O)Cc3ccccc3)cc2C1=O,46,-3,26,.,.,.,.
O=C(C[C@H]1CC[C@@H]2[C@H](COC[C@@H](O)CN2C(=O)Nc2ccccc2)O1)NCc1ccncn1,-114,.,-1,.,.,.,.
COc1ccc2c3c(n(C)c2c1)[C@@H](CO)N(C(C)=O)CC31CCN(Cc2cccnc2)CC1,.,-19,2,.,.,.,.
COc1ccc(S(=O)(=O)Nc2cccc3c2O[C@@H](CN(C)Cc2ccc(Cl)c(Cl)c2)[C@H](C)CN([C@@H](C)CO)C3=O)cc1,102*,-39,10,110*,1,14,18
C[C@H](CO)N1C[C@H](C)[C@@H](CN(C)Cc2ccc(Cl)c(Cl)c2)OCCCC[C@H](C)Oc2ccc(NC(=O)CCC(F)(F)F)cc2C1=O,80,2,8,.,.,.,.
C[C@@H]1CCCCO[C@@H](CN(C)C(=O)CCC(F)(F)F)[C@H](C)CN([C@@H](C)CO)C(=O)c2cc(N(C)C)ccc2O1,?,-3,-8,50,64,-29,-18
O=C(C[C@@H]1C[C@@H]2c3cc(NC(=O)Nc4ccccc4)ccc3O[C@@H]2[C@H](CO)O1)NCc1ccccn1,-8,9,-1,.,.,.,.
COc1ccc2c3c([nH]c2c1)[C@@H](CO)N(C(=O)C1CCC1)CC31CCN(Cc2cccc(F)c2)CC1,.,-6,4,.,.,.,.
Cc1cc(C(=O)Nc2cccc3c2O[C@H](CN(C)Cc2ccc(Oc4ccccc4)cc2)[C@H](C)CN([C@@H](C)CO)C3=O)n(C)n1,-30,-13,-6,.,.,.,.
N#C[C@@H]1[C@@H](c2ccc(C#CC3CCCC3)cc2)[C@H](CO)N1C(=O)c1cccc(F)c1,.,-55,-5,.,.,.,.
Cc1ccc(S(=O)(=O)Nc2ccc3c(c2)C(=O)N([C@@H](C)CO)C[C@@H](C)[C@@H](CN(C)S(=O)(=O)c2ccc(C)cc2)OCCCC[C@H](C)O3)cc1,99*,-86*,.,110*,84,-21,27*
COc1ccc(NC(=O)N(C)C[C@H]2OCCCC[C@H](C)Oc3ccc(NS(=O)(=O)c4ccc(F)cc4)cc3C(=O)N([C@@H](C)CO)C[C@@H]2C)cc1,15,-53,-13,.,.,.,.
COc1ccccc1S(=O)(=O)N(C)C[C@H]1Oc2ncc(-c3ccc(C)cc3)cc2C(=O)N([C@@H](C)CO)C[C@@H]1C,111*,-51,15,103*,61,25,42*
C[C@@H]1CN([C@@H](C)CO)C(=O)c2c(c3ccccc3n2C)-c2ccccc2CO[C@@H]1CN(C)S(=O)(=O)c1cn(C)cn1,?,1,-18,8,-50,1,31*
O=C(c1ccc(F)cc1)N1CCCCN2[C@H](CO)[C@@H](c3ccc(/C=C/c4ccccc4)cc3)[C@@H]2C1,72,1,-2,.,.,.,.
Cc1ccc(S(=O)(=O)Nc2ccc3c(c2)C(=O)N([C@H](C)CO)C[C@H](C)[C@H](CN(C)S(=O)(=O)c2ccccc2)OCCCC[C@H](C)O3)cc1,113*,-62,-6,113*,39,-1,-5
CN(C)CC#Cc1ccc([C@@H]2[C@@H](CO)N3CCCCN(C(=O)Nc4ccccc4F)C[C@H]23)cc1,-11,-2,5,.,.,.,.
COCCNC(=O)[C@@H]1[C@@H](CO)[C@@H]2Cn3c(ccc(-c4ccc(F)cc4)c3=O)[C@H]1N2C(=O)NC(C)C,20,13,-2,.,.,.,.
SMILES,T cruzi growth-1,Pf Dd2 growth,C diff growth,T cruzi growth-2,T cruzi growth-3,NIH3T3 tox,NIH3T3 tox 2
O=C(CC1CC1)N1CC(=O)N2[C@H](CO)[C@@H](c3ccc(C#Cc4ccccc4)cc3)[C@H]2C1,.,-11,-23,.,.,.,.
O=C(C[C@@H]1CC[C@@H]2[C@H](COC[C@@H](O)CN2Cc2ccc3c(c2)OCO3)O1)Nc1ccc(-c2ccccc2)cc1,102*,-46,64,97*,95,36*,51*
COc1cccc(CNC(=O)[C@@H]2[C@@H](CO)[C@@H]3Cn4c(cccc4=O)[C@H]2N3C(=O)C2CC2)c1,16,17,-3,.,.,.,.
C[C@H]1CN([C@@H](C)CO)C(=O)c2cccc(NC(=O)C3CCOCC3)c2O[C@H]1CN(C)Cc1ccc(-c2ccccc2)cc1,16,-2,3,.,.,.,.
C[C@H](CO)N1C[C@H](C)[C@H](CN(C)Cc2cncnc2)Oc2ncc(-c3ccc(F)cc3)cc2C1=O,-23,14,-3,.,.,.,.
O=C(Cc1ccccc1)N1CC[C@H]2[C@H](CO)Nc3ccc(-c4ccccc4)cc3[C@H]21,?,12,44,105*,69,-9,-20
O=C(Nc1ccc(F)cc1)N1CC(=O)N2[C@H](C1)[C@H](c1ccc(Br)cc1)[C@@H]2CO,.,35,-6,.,.,.,.
C[C@H]1CN([C@@H](C)CO)C(=O)c2ccccc2-c2ccccc2CO[C@@H]1CN(C)Cc1ccncc1,?,-3,2,73,7,13,11
